Results on eight compounds are retold here after PubChem BioAssay (NCATS).

Experiment [1] can be described thus: P-glycoprotein substrates identified in KB-8-5-11 adenocarcinoma cell line, qHTS therapeutic library screen (AID 1346987). Note: nearly all actives have a fitted effect of over 65% in size. Note: potency is the fitted concentration of half-maximal effect. The method in brief:
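Steps: plate 500 KB-8-5-11 cells/well in DMEM + 10% FCS (colchicine removed); pin compounds in dose-response; incubate 72 h, 37 degree C, 5% CO2; add CellTiter-Glo, 5 min; read luminescence.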
(In general: In qHTS, concentration-response curves come from the screen itself.)

For experiment [2], the target named is Calcium and integrin-binding protein 1 (Homo sapiens) (UniProt Q99828). Nature of the experiment: Primary qHTS for Identification of Calcium Integrin Binding Protein 1 (CIB1) Competitor (AID 1508620).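 Note: GST tagged CIB1 binding a fluorescein labelled alphaIIb integrin peptide tracer; top concentration of the series differs between compounds; % is set by controls: 0 for no effect and ±100 for the full control effect.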 The method in brief:
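Fluorescence polarization competition: CIB1-GST (1 uM final) preincubated with compound 15 min at room temperature, then FITC-labeled alphaIIb peptide (100 nM final) added for another 15 min. Polarization read at Ex 480/Em 540.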

For experiment [3], the target named is Catechol O-methyltransferase (Homo sapiens) (UniProt P21964). Nature of the experiment: Confirmatory Screen for Target Class Profiling of Small Molecule Inhibitors of Methyltransferases (AID 1745852). For activity change, negative = inhibition: % is set by controls: 0 for no effect and ±100 for the full control effect. As to conditions: MTase-Glo luminescence, SAH detection, recombinant enzyme; measured here: COMT max response; stronger effect = lower value.
The target of experiment [4] is Guanidinoacetate N-methyltransferase (Homo sapiens) (UniProt Q14353). Described as above. The settings on record: activity change, negative = inhibition: at 57.3 µM (top of the series) unless noted.
Experiment [5] has as its target Nicotinamide N-methyltransferase (Homo sapiens) (UniProt P40261). The description is as above. As to conditions: MTase-Glo luminescence, SAH detection, recombinant enzyme; measured here: NNMT max response; stronger effect = lower value.
For experiment [6], the target named is Phenylethanolamine N-methyltransferase (Homo sapiens) (UniProt P11086). Described as above. As to conditions: MTase-Glo luminescence, SAH detection, recombinant enzyme; measured here: PNMT max response; stronger effect = lower value.
Experiment [7] has as its target Glutathione peroxidase 1 (Homo sapiens) (UniProt P07203). In words: Primary qHTS Assay for Inhibitors of Recombinant Selenoprotein Glutathione Peroxidase 1 (GPX1) (AID 1845191). Note: nearly all actives have a fitted effect of over 65% in size. The procedure, abridged:
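Recombinant GPX1 (10 nM final) was preincubated with compound for 30 min at room temperature, then reacted with 1 mM GSH, 0.5 mM CHP, 0.5 mM NADPH and 100 nM glutathione reductase; NADPH fluorescence (340/450 nm) was read at 0 and 15 min.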

A short description of experiment [8]: qHTS to identify inhibitors of the type 1 interferon - major histocompatibility complex class I in skeletal muscle: primary screen against the NCATS Mechanism Interrogation Plate v5.0 (MIPE) Libary (AID 1347411).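 Note: plate controls were vehicle for no effect and reference inhibitor for full effect; nearly all actives have a fitted effect of over 65% in size.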 The method in brief: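 Luminescence from HiBiT-tagged endogenous HLA-B*08:01 served as the MHC class I read-out. CRISPR-engineered C25cl48 human myoblasts received 4.0 ng/ml IFN-beta plus compound for 24 hrs, with an 11-point, 1:3 series topping at 46 uM final.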

A short description of experiment [9]: qHTS drug screen for cell cycle checkpoint inhibitors in PARPi-resistant BRCA-mutant ovarian cancer cell lines. (AID 1963452; calls by dose curve). The settings on record: PEO1/OlaR viability, CellTiter-Glo luminescence, 96 h, stronger effect = lower value. The method in brief:
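PEO1, PEO4 and PEO1/OlaR ovarian cancer cells, 600 per well, exposed 96 h at 37C to a dilution series. Viability read by CellTiter-Glo luminescence, normalized to DMSO and empty wells; activity summarized as Z-AUC.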

Experiment [10] is described as follows: Primary qHTS for inhibitors of nuclear receptor binding SET domain protein 2 (NSD2) in an isogenic RCH-ACV NSD2 p.E1099K mutant (9B) (AID 1645876). Note: potency is the fitted concentration of half-maximal effect; nearly all actives have a fitted effect of over 70% in size.
A short description of experiment [11]: Primary qHTS for inhibitors of nuclear receptor binding SET domain protein 2 (NSD2) in an RCH-ACV wild type WT cells (2C) (AID 1645877). Note: potency is the fitted concentration of half-maximal effect; nearly all actives have a fitted effect of over 70% in size.
The nature of experiment [12]: qHTS assay to identify inhibitors of the type 1 interferon - major histocompatibility complex class I in skeletal muscle: Counter screen cell viability and HiBit confirmation (AID 1347412). Note: % is set by controls: 0 for no effect and ±100 for the full control effect; nearly all actives have a fitted effect of over 60% in size. The settings on record: iHSKM muscle cells + IFN-b, HiBiT or CellTiter-Glo, 24 h; HiBiT; at 45.9 µM (top of the series). The method in brief:
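Myoblasts (C25cl48, HLA-B HiBiT) seeded in medium without dexamethasone, IFN-b 4 ng/ml added except unstimulated columns; 1 hr later compounds pinned (12-pt 1:3, top 46 uM final). Incubated 24 hrs, lysed 10 min, luminescence measured.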

In experiment [13] the target is Phospholipid hydroperoxide glutathione peroxidase GPX4 (Homo sapiens) (UniProt P36969). Nature of the experiment: Primary qHTS Assay for Inhibitors of Recombinant Selenoprotein Glutathione Peroxidase 4 (GPX4) (AID 1845192). Note: % is set by controls: 0 for no effect and ±100 for the full control effect; nearly all actives have a fitted effect of over 65% in size. The settings on record: outcome: dose series up to 50 µM unless noted. The method in brief: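 GR-coupled readout: 100 nM GR, 1 mM GSH, 0.5 mM NADPH; NADPH fluorescence (ex 340/em 450 nm) read at t=0 and after 15 min RT. GPX4 200 nM, preincubated 30 min with compound; substrate 0.5 mM CHP.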

Where [14] appears, read: measured here: PEO1 parental Z-AUC.

Several values for one entry are separate records, joined by “and”; a condition that tells them apart may be missing. Identical values can stand only once. Records with an inconclusive call do not appear. Activity calls are given as the source filed them. Unless noted, calls come from the whole dose curve; as a rule, active = well fitted curve in the direction sought with a large enough effect; inconclusive = small, poorly fitted or top-dose-only effect, or another doubt; inactive = no such curve, though single readings can be large; an effect the other way counts as inactive or inconclusive.

Chain of Glutathione peroxidase 1 (Homo sapiens) (P07203 whole entry, looked up): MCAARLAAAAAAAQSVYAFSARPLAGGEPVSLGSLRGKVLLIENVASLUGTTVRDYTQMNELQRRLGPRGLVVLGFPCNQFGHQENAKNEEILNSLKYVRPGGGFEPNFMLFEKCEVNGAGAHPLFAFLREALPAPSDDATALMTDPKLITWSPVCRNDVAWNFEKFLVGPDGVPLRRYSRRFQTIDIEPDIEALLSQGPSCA
Chain of Nicotinamide N-methyltransferase (Homo sapiens) (P40261 whole entry, looked up): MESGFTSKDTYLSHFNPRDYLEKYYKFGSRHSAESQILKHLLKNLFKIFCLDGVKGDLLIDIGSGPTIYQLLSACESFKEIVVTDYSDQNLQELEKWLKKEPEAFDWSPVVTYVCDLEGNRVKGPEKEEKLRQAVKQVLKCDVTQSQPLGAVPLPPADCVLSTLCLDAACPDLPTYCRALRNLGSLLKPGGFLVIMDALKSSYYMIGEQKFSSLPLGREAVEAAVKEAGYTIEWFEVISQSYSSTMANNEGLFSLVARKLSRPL
Chain of Phenylethanolamine N-methyltransferase (Homo sapiens) (P11086 whole entry, looked up): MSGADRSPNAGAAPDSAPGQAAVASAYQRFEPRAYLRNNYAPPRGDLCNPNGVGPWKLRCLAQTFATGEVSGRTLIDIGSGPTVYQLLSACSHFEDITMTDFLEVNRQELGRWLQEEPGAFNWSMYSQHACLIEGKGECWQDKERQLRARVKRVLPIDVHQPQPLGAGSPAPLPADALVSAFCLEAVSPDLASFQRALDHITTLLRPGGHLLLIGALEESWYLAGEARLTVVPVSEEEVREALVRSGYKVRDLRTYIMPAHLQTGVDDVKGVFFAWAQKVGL
Chain of Catechol O-methyltransferase (Homo sapiens) (P21964 whole entry, looked up): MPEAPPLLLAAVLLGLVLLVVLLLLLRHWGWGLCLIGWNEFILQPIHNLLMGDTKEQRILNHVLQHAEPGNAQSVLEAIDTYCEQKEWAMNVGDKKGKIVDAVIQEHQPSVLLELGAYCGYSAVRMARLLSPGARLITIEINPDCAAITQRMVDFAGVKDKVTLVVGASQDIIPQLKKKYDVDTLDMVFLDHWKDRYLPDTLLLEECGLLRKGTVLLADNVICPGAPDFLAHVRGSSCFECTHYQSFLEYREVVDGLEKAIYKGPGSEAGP
Chain of Calcium and integrin-binding protein 1 (Homo sapiens) (Q99828 whole entry, looked up): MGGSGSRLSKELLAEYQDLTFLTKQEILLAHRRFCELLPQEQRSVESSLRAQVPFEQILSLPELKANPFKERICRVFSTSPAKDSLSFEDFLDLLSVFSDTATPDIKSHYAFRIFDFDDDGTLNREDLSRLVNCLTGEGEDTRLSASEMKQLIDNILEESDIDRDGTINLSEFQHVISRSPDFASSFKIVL
Chain of Phospholipid hydroperoxide glutathione peroxidase GPX4 (Homo sapiens) (P36969 whole entry, looked up): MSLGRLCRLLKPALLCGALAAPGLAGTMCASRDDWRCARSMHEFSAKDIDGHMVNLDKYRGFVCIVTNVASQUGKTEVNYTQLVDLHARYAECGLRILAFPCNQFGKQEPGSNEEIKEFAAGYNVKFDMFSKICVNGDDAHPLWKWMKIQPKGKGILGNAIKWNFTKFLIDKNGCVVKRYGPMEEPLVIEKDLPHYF

Consider `CC(C)n1nc(Cc2cccc3ccccc23)c2c(N)ncnc21`, for which, in [1], the Potency is 18.4 µM (active). Moreover, in experiment [2], the outcome is “inactive”. Moreover, the values for the activity in experiment [3], in experiment [5] and in experiment [6] were -11.5%, -28.9% and -57.3%, respectively. In experiment [4], the activity change, negative = inhibition was -6.43%. Further, the Potency result in [7] was “inactive”.
On to `Cc1ccc2cc(-c3c(C)ccc(C(=O)c4c(-c5ccccc5)n(C)n(-c5ccccc5)c4=O)c3N)ccc2n1`, for which the Potency in experiment [1] was 16.4 µM (active). Moreover, the Potency entry in experiment [8] and in experiment [7] was “inactive” each time. The Z-AUC was -0.557 (inactive) in [9], -0.233 in experiment [9] (setting [14]) and -0.0214 in experiment [9] (measured here: PEO4 Z-AUC).
On to `COc1c(-c2ccc3cc(NS(C)(=O)=O)ccc3c2)cc(-n2ccc(=O)[nH]c2=O)cc1C(C)(C)C`, for which the Potency result in [1] and in [7] was “inactive” each time.
Take `COc1cc(/C=C\c2ccc(O)cc2)cc(OC)c1`: the Potency entry in experiment [1] and in [7] was “inactive” each time. The Potency in [10] was 6.51 µM (active).
`C[C@@H](Nc1cc(F)cc(F)c1)c1cc(C(=O)N(C)C)cc2c(=O)cc(N3CCOCC3)oc12`: the Potency entry in experiment [1] and in experiment [7] was “inactive” each time. In addition, the Potency in experiment [10] was 259 nM (active) and 235 nM (active); in experiment [11], 411 nM (active) and 1.18 µM (active). In addition, the Z-AUC in [9] is -0.864 (inactive); in [9] (setting [14]), -0.746; in experiment [9] (measured here: PEO4 Z-AUC), -0.41. The activity change, negative = inhibition in experiment [12] is -23.5% (inactive).
In the case of `CC(C)(C)n1nc(-c2cccc3ccccc23)c2c(N)ncnc21`, the Potency entry in [1] and in experiment [7] was “inactive” throughout.
For the compound `O=C(/C=C/c1cccnc1)c1ccncc1`, the Potency entry in experiment [1] and in experiment [7] was “inactive” each time.
With `CNc1ncc2cc(-c3cc(NC(=O)NCCC(C)(C)C)c(F)cc3C)c(C)nc2n1`, the Potency was 4.61 µM (active) in experiment [1], 0.417 µM (active) in experiment [10] and 590 nM (active) in experiment [11]. Moreover, the Potency entry in experiment [8], in experiment [7] and in experiment [13] was “inactive” throughout. The values for the Z-AUC in experiment [9], in experiment [9] (setting [14]) and in experiment [9] (measured here: PEO4 Z-AUC) were -1.04 (inactive), -0.267 and -0.215, respectively.
